# About 390 (8.9%) of roughly 4,400 compounds showed an effect of 50% or more. The sample as a whole holds a higher share of strong results than the screen did.
# Test system: Trypanosoma brucei
# Assay: DNDI: Inhibition of Human African Trypanosomiasis, SBRI 427, in vitro at 2 ug.mL-1
# Assay type: functional
row,SMILES,% inhibition [%]
1,Cc1ccc(/C(=N/O)NC2CCCCC2)c(Oc2cc(Cl)ccc2Cl)n1,97
2,CCOc1ccccc1-c1nc(CN[C@H](C)c2ccc(C)cc2)co1,10
3,Cc1cccc(-c2nc(CNCc3ccc(C(C)(C)C)cc3)co2)c1,-9
4,O/N=C(\NC1CCCCC1)c1ccc(Oc2ccc(Cl)cc2)nc1,93
5,CCC(C)(C)N/C(=N\O)c1ccnc(Oc2cccc3ccc(C)nc23)c1,51
6,O/N=C(\NCc1cc(F)ccc1F)c1ccc(Oc2ccc(Cl)cc2)nc1,-8
7,CC(C)c1cccc(Oc2ccc(/C(=N/O)NCc3ccncc3)cn2)c1,100
8,Cc1ccc(/C(=N/O)NC2CC(C)CC(C)(C)C2)c(Oc2ccc(Cl)cc2-c2ccno2)n1 (stereo not given),16
9,Cc1ccccc1-c1nc(CNCCN2CCOCC2)co1,6
10,CCOc1ccccc1-c1nc(CN2CCCCCC2)co1,7
11,COc1ccc(Oc2ncccc2/C(=N/O)Nc2ccccc2)cc1,-9
12,CCCN(CC1CC1)/C(=N\O)c1ccc(C)nc1Oc1cccc(C)c1,-4
13,CCOc1ccccc1-c1nc(CN2CCC3(CC2)OCCO3)co1,1
14,Brc1ccc(-c2nc(CNCCCN3CCOCC3)co2)cc1,-12
15,CCCCCCC(C)NCc1coc(-c2cccc(C)c2)n1 (stereo not given),0
16,c1ccc2c(-c3nc(CNCCCN4CCOCC4)co3)cccc2c1,30
17,Cc1ccc(/C(=N/O)NCc2ccccc2F)c(Oc2cc(Cl)ccc2Cl)n1,81
18,CC1CCCN1/C(=N\O)c1ccnc(Oc2ccc(Cl)cc2)c1 (stereo not given),-11
19,COC(=O)C1CCN(/C(=N\O)c2cccnc2Oc2ccccc2OC(C)C)CC1,-2
20,Cc1cccc(Oc2nc(C)ccc2/C(=N/O)NC2CCCC2)c1,11
21,c1csc(-c2nc(CNCC3CCCO3)co2)c1 (stereo not given),2
22,O=Cc1nccn1Cc1coc(-c2ccc(Br)cc2)n1,11
23,O/N=C(\NCc1cccs1)c1ccc(Oc2cccc(F)c2)nc1,75
24,COc1ccc(Oc2ncccc2/C(=N/O)NCc2ccncc2)cc1,-2
25,CCOc1ccc(-c2nc(Cn3nc(N)cc3-c3ccccc3)co2)cc1,-17
26,Cc1ccc(Oc2ncccc2/C(=N/O)NCC(C)C)c2c1CCC2,100
27,CN1CCC(N(C)Cc2coc(-c3cccc4ccccc34)n2)CC1,69

row,SMILES,% inhibition [%]
1,Brc1ccccc1-c1nc(CNCc2cccc3ccccc23)co1,-1
2,CN(Cc1coc(-c2ccccc2F)n1)Cc1cccc2ccccc12,-49
3,Cc1cc(C)cc(Oc2ccc(/C(=N/O)N(C)C3CCCCC3)cn2)c1,-8
4,CCN(Cc1ccccc1)Cc1coc(-c2cccc(OC)c2)n1,-7
5,COc1ccc(Oc2ncccc2/C(=N/O)NCc2ccc(C)o2)cc1,5
6,CSc1ccc(Oc2nc(C)ccc2/C(=N/O)NC2CCCCC2)cc1,1
7,CC(C)c1cccc(Oc2cc(/C(=N/O)NC3CCc4ccccc43)ccn2)c1 (stereo not given),4
8,O/N=C(\NCc1ccccn1)c1cccnc1Oc1ccc2oc3ccccc3c2c1,7
9,CC1CCC(N/C(=N\O)c2ccc(Oc3ccc(F)cc3)nc2)CC1 (stereo not given),16
10,COc1ccc(Oc2ncccc2/C(=N/O)N2CCN(C3CCCC3)CC2)cc1,-12
11,COc1ccc(-c2nc(CNC[C@@H]3CC[C@H]4C[C@@H]3C4(C)C)co2)cc1,97
12,CCC(CC)N/C(=N\O)c1ccc(C)nc1Oc1ccc(C)cc1C,34
13,Cc1ccc(/C(=N/O)NCC2CCCCC2)c(Oc2c(F)c(F)cc(F)c2F)n1,12
14,Cc1ccccc1CN/C(=N\O)c1ccnc(Oc2ccc(F)c(Cl)c2)c1,14
15,O/N=C(\NCc1ccccn1)c1cccnc1Oc1ccc(F)cc1Cl,20
16,O/N=C(/c1cccnc1Oc1ccc(Cl)cc1)N1CCC2CCCCC2C1 (stereo not given),-20
17,CSc1ccc(Oc2ccc(/C(=N/O)NC3CCC(C)CC3)cn2)cc1 (stereo not given),81
18,COCCN/C(=N\O)c1ccnc(Oc2ccc(C)cc2C)c1,6
19,FC(F)(F)Oc1ccc(-c2nc(CNCc3ccccc3OC(F)(F)F)co2)cc1,-17
20,CC(C)COc1ncccc1/C(=N/O)N(C)Cc1ccco1,11
21,COCCN/C(=N\O)c1ccc(Oc2cc(C)cc(C(C)C)c2)nc1,17
22,Cc1cccc(Oc2ccc(/C(=N/O)NC(C)C)cn2)c1,8
23,CC(C)N/C(=N\O)c1cccnc1Oc1ccccc1OCc1ccccc1,-14
24,Cc1cc(N/C(=N\O)c2ccc(C)nc2Oc2ccc3oc4ccccc4c3c2)on1,20
25,COc1cccc(Oc2ccc(/C(=N/O)N3CCN(c4ccccc4)CC3)cn2)c1,-6
26,COc1ccc(Oc2nc(C)ccc2/C(=N/O)NCCN(C)C)cc1,0
27,CN(Cc1ccco1)/C(=N\O)c1ccc(Oc2cc(Cl)ccc2Cl)nc1,-12

row,SMILES,% inhibition [%]
1,CCOc1cccc(-c2nc(CN(C)CC#N)co2)c1,15
2,COc1cc(-c2nc(CNC(C)c3ccccc3)co2)cc(OC)c1OC (stereo not given),0
3,Fc1ccc(-c2nc(CN(Cc3ccccn3)Cc3ccccn3)co2)cc1,48
4,COc1cccc(Oc2ccc(/C(=N/O)NCc3cccs3)cn2)c1,2
5,CCN(Cc1ccncc1)Cc1coc(-c2cccc3ccccc23)n1,27
6,CSc1ccc(Oc2nc(C)ccc2/C(=N/O)N2C(C)CCC2C)cc1C (stereo not given),23
7,CN(Cc1ccco1)/C(=N\O)c1cccnc1OCc1ccccc1F,5
8,N/C(=N\O)c1ccnc(Oc2cc(Cl)ccc2Cl)c1,20
9,Cc1ccc(Oc2ncccc2/C(=N/O)N2CC(C)CC(C)C2)c2c1CCC2 (stereo not given),6
10,COc1cccc(-c2nc(CN(CCN(C)C)Cc3ccccc3)co2)c1,23
11,Cc1ccc(Oc2cc(/C(=N/O)NCC3CC3)ccn2)c2c1CCC2,40
12,CCCC(CCC)NCc1coc(-c2ccccc2Br)n1,-3
13,Cc1cccc(Oc2nc(C)ccc2/C(=N/O)N2CCSCC2)c1,1
14,CCC(C)(C)N/C(=N\O)c1ccc(Oc2cc(C)cc(C(C)C)c2)nc1,91
15,Cc1cc(NCc2coc(-c3ccc(Cl)cc3Cl)n2)n(-c2ccccc2)n1,-4
16,COc1ccccc1CN/C(=N\O)c1cccnc1Oc1cccc2ccccc12,0
17,COCCN/C(=N\O)c1cccnc1Oc1ccc(C)c2c1CCC2,80
18,CCCCN(CC#N)Cc1coc(-c2ccc(OC)cc2)n1,1
19,COc1ccc(-c2nc(CN3CCN(c4cccc(C(F)(F)F)c4)CC3)co2)cc1,-13
20,CCOc1ccccc1N(Cc1ccccc1)Cc1coc(-c2ccc(O)cc2)n1,-16
21,COc1cccc(CN/C(=N\O)c2ccnc(Oc3cc(Cl)ccc3Cl)c2)c1,11
22,CN(C)CCN(Cc1ccccc1)Cc1coc(-c2cccc(F)c2)n1,-25
23,COc1ccc(-c2nc(CNCCc3ccccc3OC)co2)cc1,-4
24,CCC(NCc1coc(-c2ccc(OC(F)(F)F)cc2)n1)c1ccccc1 (stereo not given),-21
25,COCCN(CCOC)Cc1coc(-c2ccc(O)cc2)n1,38
26,CCOc1ccccc1CN/C(=N\O)c1cccnc1OCc1ccccc1F,55
27,CC(C)COc1ncccc1/C(=N/O)NC1CCCCC1,82

row,SMILES,% inhibition [%]
1,CC1CCc2ccccc2N1/C(=N\O)c1cccnc1OCC(C)(C)C (stereo not given),84
2,CC(C)c1ccc(N/C(=N\O)c2cccnc2OCc2ccccc2F)cc1,-12
3,CC1(C)[C@H]2CC[C@@H](CNCc3coc(-c4ccc(F)cc4)n3)[C@@H]1C2,99
4,Cc1ccc(CN/C(=N\O)c2cccnc2Oc2ccc3ccccc3c2)o1,19
5,O/N=C(\NCc1ccccc1)c1ccc(Oc2ccc(Cl)cc2)nc1,57
6,COC(=O)C1CCN(/C(=N\O)c2cccnc2Oc2cccc3ccccc23)CC1,9
7,C#CC1(NCc2coc(-c3cccc(F)c3)n2)CCCCC1,18
8,Cc1ccc(-c2nc(CN(Cc3ccccn3)Cc3ccccn3)co2)cc1,83
9,Clc1ccccc1-c1nc(CN2CCN(c3ccccn3)CC2)co1,4
10,C=CCc1ccc(Oc2nc(C)ccc2/C(=N/O)N2CCC(C(=O)OC)CC2)c(OC)c1,27
11,Cc1cc(C)cc(Oc2ccc(/C(=N/O)NC3CCCCC3)cn2)c1,99
12,CSc1ccccc1Oc1ncccc1/C(=N/O)N1CCCCC1,8
13,CN(Cc1cccnc1)/C(=N\O)c1ccc(Oc2cc(Cl)ccc2Cl)nc1,-14
14,CCCN/C(=N\O)c1ccc(C)nc1Oc1cccc(C(C)C)c1,4
15,Clc1ccc(-c2nc(CN(Cc3ccccn3)Cc3ccccn3)co2)c(Cl)c1,58
16,Brc1ccc(-c2nc(CNCCCn3ccnc3)co2)cc1,56
17,O/N=C(/c1ccnc(Oc2cccc3cnccc23)c1)N1CCN(c2ccccc2)CC1,7
18,COc1ccc(-c2nc(CN3CCc4ccccc4C3)co2)cc1,-8
19,Brc1ccc(-c2nc(CNC3CCN(Cc4ccccc4)C3)co2)cc1 (stereo not given),2
20,Cc1ccc(Oc2ccc(/C(=N/O)N3CCN(c4ccccc4)CC3)cn2)c(C)c1,18
21,O=C(c1ccco1)N1CCN(Cc2coc(-c3ccc(Cl)cc3Cl)n2)CC1,21
22,CCC(C)(C)N/C(=N\O)c1ccc(Oc2cccc3c2OC(C)(C)C3)nc1,11
23,Cc1ccc(-c2nc(CN3CC[C@@H]4CCCC[C@@H]4C3)co2)cc1,-5
24,CCOc1cccc(-c2nc(Cn3cnc(-c4ccccc4)c3)co2)c1,11

# Reference: ChEMBL document CHEMBL1857833, “Screening and optimization of specific chemical series against human African Trypanosomiasis (HAT)”
